In one test the test system is T1, PFTK1.
T1 construct: gene CDK14
As to conditions: concentration: 1 μM, replicates: in singlicate, n = 1.

For a further test, the system named is PHKG1. As to conditions: concentration: 1 μM, replicates: in singlicate, n = 1.
Another test relates to PHKG2. The following applies: concentration: 1 μM, replicates: in singlicate; n = 1.
A further test deals with PIK3C2B. As to conditions: concentration: 1 μM, replicates: in singlicate; n = 1.
The next test concerns PIK3C2G. As to conditions: concentration: 1 μM, replicates: in singlicate; n = 1.
For the next test, the system named is PIK3CA. The following applies: concentration: 1 μM, replicates: in singlicate, n = 1.
The subject of a further test is PIK3CB. The following applies: concentration: 1 μM, replicates: in singlicate, n = 1.
A further test concerns PIK3CD. The following applies: concentration: 1 μM, replicates: in singlicate; n = 1.
The test system of another test is PIK3CG. As to conditions: concentration: 1 μM, replicates: in singlicate, n = 1.
Another test concerns T2, PIK4CB.
T2 construct: gene PI4KB
As to conditions: concentration: 1 μM, replicates: in singlicate, n = 1.

For the next test, the system named is PIKFYVE. The following applies: concentration: 1 μM, replicates: in singlicate, n = 1.
In the next test the test system is PIM1. The following applies: concentration: 1 μM, replicates: in singlicate, n = 1.
The test system of the next test is PIM2. The following applies: concentration: 1 μM, replicates: in singlicate; n = 1.
The subject of another test is PIM3. As to conditions: concentration: 1 μM, replicates: in singlicate, n = 1.
In the next test the test system is PIP5K1A. The following applies: concentration: 1 μM, replicates: in singlicate, n = 1.
For a further test, the system named is PIP5K1C. As to conditions: concentration: 1 μM, replicates: in singlicate, n = 1.
The next test has as its system PIP5K2B. The following applies: concentration: 1 μM, replicates: in singlicate, n = 1.
A further test has as its system T3, PIP5K2C.
T3 construct: gene PIP4K2C
The following applies: concentration: 1 μM, replicates: in singlicate, n = 1.

Another test has as its system T4, PKAC-alpha.
T4 construct: gene PRKACA
The following applies: concentration: 1 μM, replicates: in singlicate, n = 1.

The subject of a further test is T5, PKAC-beta.
T5 construct: gene PRKACB
The following applies: concentration: 1 μM, replicates: in singlicate, n = 1.

Where “and” joins values, the source holds several entries; their conditions need not be identical. Equal values may be shown once. Read-outs that look alike come from different tables or passages of the source.
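Note: KINOMEscan kinase panel screen.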

Turning to `O=c1cc(N2CCOCC2)nc2n(Cc3cccc(C(F)(F)F)c3)ccn12` [GSK2297543], the “%Inh” value with PFTK1 was 12%; with PHKG1, 0%; with PHKG2, 4%; in the test with PIK3C2B, 0%; with PIK3C2G it was 0%; with PIK3CA, 0%. Besides, the “%Inh” value is given as 96.5% in the test on PIK3CB; 28% with PIK3CD; 8% in the test on PIK3CG; 0% in the test on PIK4CB; 0% in the test on PIKFYVE; 11% in the test on PIM1. For the same molecule, the “%Inh” value came to 0% with PIM2; 0% with PIM3; 0% with PIP5K1A; 28% in the test on PIP5K1C; 9% in the test on PIP5K2B; 1% with PIP5K2C. The “%Inh” value was determined as 0% with PKAC-alpha and 8% in the test on PKAC-beta.
Regarding `Cc1nnc(-c2ccc(C)c(-c3ccc(C(=O)Nc4ccc(NS(C)(=O)=O)cc4)cc3)c2)o1` [GW702865], the “%Inh” value was 14% with PFTK1; 2% in the test on PHKG1; 0% with PHKG2; 0% in the test on PIK3C2B; 0% in the test on PIK3C2G; 0% in the test with PIK3CA. Further, the “%Inh” value turned out to be 0% in the test with PIK3CB; 10% with PIK3CD; 0% with PIK3CG; 0% with PIK4CB; 4% with PIKFYVE; 0% with PIM1. Besides, the “%Inh” value came out at 0% in the test with PIM2; 0% with PIM3; 52% with PIP5K1A; 26% with PIP5K1C; 17% with PIP5K2B; 18% in the test on PIP5K2C. For the same molecule, the “%Inh” value with PKAC-alpha and in the test on PKAC-beta was 0% in each case.
On to `Cl.Cl.Cl.Fc1ccc(-c2ncn(C3CCNCC3)c2-c2ccnc(Nc3ccccc3)n2)cc1` [SB-238039], for which the “%Inh” value in the test on PFTK1 (1 µM) is 16% and 0%; in the test on PHKG1 (1 µM), 4% and 0%; in the test with PHKG2, 0%; in the test with PIK3C2B, 0%; with PIK3C2G, 0%; in the test with PIK3CA (1 µM) it was 6% and 0%. Further, the “%Inh” value in the test with PIK3CB (1 µM) was 0% and 13%; in the test with PIK3CD, 0%; with PIK3CG (1 µM), 0% and 26%; in the test with PIK4CB (1 µM), 7% and 34%; in the test on PIKFYVE (1 µM), 5% and 24%; in the test on PIM1 (1 µM), 15% and 2%. In addition, the “%Inh” value with PIM2 was 0%; in the test with PIM3 (1 µM), 19% and 0%; in the test with PIP5K1A (1 µM), 46% and 0%; in the test on PIP5K1C (1 µM), 25% and 0%; with PIP5K2B (1 µM), 24% and 0%; with PIP5K2C (1 µM), 48% and 41%. Moreover, the “%Inh” value in the test with PKAC-alpha (1 µM) was 64% and 46%; with PKAC-beta (1 µM) it was 73% and 65%.
On to `Cc1nnc(-c2ccc3occ(-c4ccc(C(C)O)cc4)c3c2)o1` (stereo not shown), for which the “%Inh” value in the test on PFTK1 came out at 1%; in the test with PHKG1 it was 9%; in the test with PHKG2, 16%; in the test on PIK3C2B, 18%; in the test on PIK3C2G, 23%; with PIK3CA, 9%. Besides, the “%Inh” value is listed as 18% in the test with PIK3CB; 0% with PIK3CD; 25% with PIK3CG; 0% in the test on PIK4CB; 0% with PIKFYVE; 24% in the test on PIM1. In addition, the “%Inh” value stood at 80% with PIM2; 31% with PIM3; 0% in the test on PIP5K1A; 4% in the test with PIP5K1C; 27% in the test on PIP5K2B; 17% with PIP5K2C. In addition, the “%Inh” value with PKAC-alpha was determined as 7%; in the test on PKAC-beta, 17%.
Consider `O=C1Cc2cc(Nc3nc(NCc4cccc(S(=O)(=O)C(F)(F)F)c4)ncc3C(F)(F)F)ccc2N1`, for which the “%Inh” value in the test with PFTK1 came out at 0%; with PHKG1, 3%; in the test on PHKG2 it was 0%; in the test with PIK3C2B it was 0%; in the test with PIK3C2G it was 0%; with PIK3CA, 0%. For the same molecule, the “%Inh” value with PIK3CB was 0%; in the test on PIK3CD, 13%; in the test with PIK3CG, 8%; with PIK4CB, 4%; in the test on PIKFYVE, 6%; in the test on PIM1, 100%. The “%Inh” value worked out at 0% in the test on PIM2; 6% in the test on PIM3; 13% in the test with PIP5K1A; 3% with PIP5K1C; 20% with PIP5K2B; 0% in the test on PIP5K2C. In addition, the “%Inh” value was 0% in the test with PKAC-alpha and 7% with PKAC-beta.
